In PubChem BioAssay (NCATS):
Inconclusive results are not listed. Entries that show only a call come without a potency. Calls of active or inactive are those of the source. The call rests on the fitted dose curve.

Test: Primary qHTS for Huh7 cytotoxicity: counterscreen for inhibitors of MERS-S pseudotyped particle cell entry (AID 1479147)
Settings: cell viability read-out; series mostly up to 57.1 µM

| SMILES | Potency |
| --- | --- |
| C[C@@H](N)C(=O)O | inactive |
| Oc1c(I)cc(I)c2cccnc12 | inactive |
| COc1cc2nccc(Oc3ccc(NC(=O)C4(C(=O)Nc5ccc(F)cc5)CC4)cc3)c2cc1OC | inactive |
| Cc1ccccc1N=Nc1ccc(N=Nc2c(O)ccc3ccccc23)c(C)c1 | inactive |
| Cc1c(C(=O)Nc2ccc(N3C[C@@H](C)O[C@@H](C)C3)nc2)cccc1-c1ccc(OC(F)(F)F)cc1 | inactive |
| COc1cc2c(cc1OC)CC(=O)N(CCCN(C)C[C@H]1Cc3cc(OC)c(OC)cc31)CC2 | inactive |
| O=C(c1cc(Cc2n[nH]c(=O)c3ccccc23)ccc1F)N1CCN(C(=O)C2CC2)CC1 | inactive |
| CCOP(=O)(OCC)C(C)NC(=O)N(CCCl)N=O (stereo unspecified) | inactive |
| Cc1cn(-c2cc(NC(=O)c3ccc(C)c(Nc4nccc(-c5cccnc5)n4)c3)cc(C(F)(F)F)c2)cn1 | inactive |
| Clc1ccccc1CN1CCc2sccc2C1 | inactive |
| CCCS(=O)(=O)Nc1ccc(F)c(C(=O)c2c[nH]c3ncc(-c4ccc(Cl)cc4)cc23)c1F | inactive |
| Cn1cncc1[C@@](N)(c1ccc(Cl)cc1)c1ccc2c(c1)c(-c1cccc(Cl)c1)cc(=O)n2C | inactive |

Test: Primary qHTS for inhibitors of MERS-S pseudo-typed particle cell entry (AID 1479149); further: nearly all actives have a fitted effect of over 60% in size; further: potency means the concentration at half of the fitted maximal effect
Settings: MERS-S pseudotyped particle entry, luciferase; series mostly up to 57.1 µM

| SMILES | Potency |
| --- | --- |
| C[C@@H](N)C(=O)O | inactive |
| Cc1ccccc1N=Nc1ccc(N=Nc2c(O)ccc3ccccc23)c(C)c1 | inactive |
| Cc1c(C(=O)Nc2ccc(N3C[C@@H](C)O[C@@H](C)C3)nc2)cccc1-c1ccc(OC(F)(F)F)cc1 | 20 µM (active) |
| COc1cc2c(cc1OC)CC(=O)N(CCCN(C)C[C@H]1Cc3cc(OC)c(OC)cc31)CC2 | inactive |
| CCOP(=O)(OCC)C(C)NC(=O)N(CCCl)N=O (stereo unspecified) | inactive |
| Cc1cn(-c2cc(NC(=O)c3ccc(C)c(Nc4nccc(-c5cccnc5)n4)c3)cc(C(F)(F)F)c2)cn1 | inactive |
| Clc1ccccc1CN1CCc2sccc2C1 | inactive |

Test: Primary qHTS for Vero E6 cytotoxicity: counterscreen for inhibitors of SARS-S pseudo-typed particle cell entry (AID 1479150)
Settings: cell viability; series mostly up to 57.1 µM

| SMILES | Potency |
| --- | --- |
| C[C@@H](N)C(=O)O | inactive |
| Oc1c(I)cc(I)c2cccnc12 | inactive |
| COc1cc2nccc(Oc3ccc(NC(=O)C4(C(=O)Nc5ccc(F)cc5)CC4)cc3)c2cc1OC | inactive |
| Cc1ccccc1N=Nc1ccc(N=Nc2c(O)ccc3ccccc23)c(C)c1 | inactive |
| Cc1c(C(=O)Nc2ccc(N3C[C@@H](C)O[C@@H](C)C3)nc2)cccc1-c1ccc(OC(F)(F)F)cc1 | inactive |
| COc1cc2c(cc1OC)CC(=O)N(CCCN(C)C[C@H]1Cc3cc(OC)c(OC)cc31)CC2 | inactive |
| O=C(c1cc(Cc2n[nH]c(=O)c3ccccc23)ccc1F)N1CCN(C(=O)C2CC2)CC1 | inactive |
| CCOP(=O)(OCC)C(C)NC(=O)N(CCCl)N=O (stereo unspecified) | inactive |
| Cc1cn(-c2cc(NC(=O)c3ccc(C)c(Nc4nccc(-c5cccnc5)n4)c3)cc(C(F)(F)F)c2)cn1 | inactive |
| Clc1ccccc1CN1CCc2sccc2C1 | inactive |
| CCCS(=O)(=O)Nc1ccc(F)c(C(=O)c2c[nH]c3ncc(-c4ccc(Cl)cc4)cc23)c1F | inactive |
| Cn1cncc1[C@@](N)(c1ccc(Cl)cc1)c1ccc2c(c1)c(-c1cccc(Cl)c1)cc(=O)n2C | inactive |
